NALP3 yeast inh: NALP3 inflammasome inhibitors in reconstituted yeast, primary screen, luminescence, uHTS. Yeast reconstituted NLRP3/ASC/caspase-1, beta-gal luminescence, 24 h. inhibition, % at 10 µM. 330,000 tested, 0.39% active. AID 2825, 2010;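 active = inhibition of 50% or more; inactive = inhibition below 50%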
tim23-1 inh: growth inhibitors of tim23-1 mutant yeast, primary screen, luminescence, uHTS; inhibition, % at 20 µM; S. cerevisiae tim23-1 growth, BacTiter-Glo luminescence, 24 h; 330,000 tested, 1.3% active;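 active = growth inhibition of the mutant yeast at or above 50%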;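 also: temperature-sensitive mutant grown at 25 °C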
SKKanGAS inh: S. pyogenes SKKanGAS growth inhibitors in kanamycin, primary screen, streptokinase expression inhibitor project, SKKanGAS strain, BacTiter-Glo luminescence | 300,000 tested, 1.3% active | inhibition, % at 7.5 µM | 6 h | AID 1662, 2009;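 active = mean replicate score, as percent of positive control median, at least 50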;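 also: strain carries kanamycin resistance gene driven by streptokinase promoter and grows in 40 µg/ml kanamycin; loss of luminescence reflects streptokinase promoter inhibition or plain growth inhibition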
tim10-1 inh: growth inhibitors of tim10-1 mutant yeast, primary screen, luminescence, uHTS; inhibition, % at 20 µM; 330,000 tested, 2.2% active; S. cerevisiae tim10-1 ts strain growth, BacTiter-Glo, 24 h;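 active = inhibition of at least 40%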;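 also: mutant grown at 25 °C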
TIM10 inh: growth inhibitors of isogenic TIM10 control yeast, primary screen, counter-screen for tim10-1 yeast inhibitor project, luminescence, uHTS | inhibition, % at 10 µM | S. cerevisiae TIM10 strain growth, BacTiter-Glo luminescence, 24 h | 330,000 tested, 1.4% active;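 active = inhibition of 40% or more at the single tested concentration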;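 also: wild-type TIM10 isogenic control strain grown at permissive 25 °C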
Of the large screens only hits and unclear results are named; the others gave an inactive call. Compounds with a hit are over-represented: about 4.6% of the library has one in this group of screens.

C[C@]12CC[C@H](OC(=O)CCC(=O)O)CC1=CCC1C2CC[C@@]2(C)C1CC[C@@H]2N (some centres not stated)	none (no result: SKKanGAS inh)
Nc1nc(Nc2ccccc2)nc(NCc2ccco2)c1[N+](=O)[O-]	none
CC(C)COc1cccc(C(=O)Nc2ccc(N3CCOCC3)cc2N2CCOCC2)c1	none
O=C(NC(=S)N1CCN(c2ccc(Cl)cc2[N+](=O)[O-])CC1)c1cccs1	SKKanGAS inh 71 (no result: NALP3 yeast inh, tim23-1 inh, tim10-1 inh, TIM10 inh)
O=C(O)c1ccc(N=Nc2c(O)[nH]c3cc(Cl)ccc23)cc1	SKKanGAS inh 70
CCn1c(=O)c(C(=O)NNC(=O)c2ccccc2F)c(O)c2ccccc21	SKKanGAS inh 90
Fc1ccc(F)c(C2=NNC(=Nc3ccccc3F)SC2)c1	none
O=C(O)CN(Cc1ccccc1)S(=O)(=O)c1ccc2c(c1)OCCO2	none
NNC(=O)c1ccc(OCC2CC(c3ccc(Cl)cc3)=NO2)cc1 (configuration not stated)	SKKanGAS inh 51
O=[N+]([O-])c1cc(/C=N/Nc2nc3ccccc3[nH]2)c(O)cc1O	SKKanGAS inh 97 (no result: NALP3 yeast inh, tim23-1 inh, tim10-1 inh, TIM10 inh)
COc1cc(Cl)cc(/C=C/c2ccc3cccc(O)c3n2)c1OC	SKKanGAS inh 87
O=C(O)c1ccc(N=Nc2c(O)[nH]c3ccc(Br)cc23)cc1	SKKanGAS inh 71
Cc1nn(Cc2ccc(C(=O)Nc3nc4c(C)cccc4s3)o2)c(C)c1Br	SKKanGAS inh 58
CCOC(=O)c1ccc(NC(=O)c2nc[nH]c2C(=O)N[C@@H](C)C(=O)OC(C)(C)C)cc1	none
COc1cc2c(cc1OC)C(c1cccs1)NCC2 (configuration not stated)	none
CCCCCC(=O)NNC(=O)c1c(O)c2ccccc2n(CC)c1=O	SKKanGAS inh 94
Cc1ccc(CSc2nc3sc(C)c(C)c3c(=O)n2Cc2ccco2)cc1	SKKanGAS inh 78
COC(=O)c1[nH]c2cc(OC)ccc2c1NC(=O)CCN1CCCCC1	none
COCCOc1ccc(C(F)(F)F)cc1NC(=O)COC(=O)c1ccc(N2CCCC2=O)cc1	none (no result: SKKanGAS inh)
CC(=O)c1c(O)cc(O)c(C(C)=O)c1O	SKKanGAS inh 91
CCCCc1c(C)nn(-c2nnc3c4ccccc4n(CC)c3n2)c1C	SKKanGAS inh 76
COc1ccc(C(=O)NCCc2nnc3ccc(SCC(=O)Nc4ccccc4)nn23)cc1	none
O=C(Nc1ccccc1C(=O)Nc1ccncc1)c1ccccc1	none
Cc1ccc(C(C)C)c(OCc2nn(CC(=O)c3ccc(OC(F)F)cc3)c3[n+]2CCCCC3)c1	SKKanGAS inh 71
O=C(CSc1nnc(-c2ccc3c(c2)OCO3)o1)Nc1ncc(C(F)(F)F)cc1Cl	SKKanGAS inh 98
Cc1ccc(-c2nc3c(c(=O)c4ccccc4n3C)c(=O)n2-c2ccc(F)cc2)cc1	none
CN(C(=O)CN1CCN(c2ccccc2F)CC1)C1CCCc2ccccc21 (configuration not stated)	none
Cc1ccc(C(=O)NNC(=O)c2cccc(C)c2)cc1	none
Cc1cccc(C(=O)Nc2nnc(Cc3ccccc3)s2)c1	none
O=C(c1cc(-c2ccc(Br)cc2)nc2ccccc12)N1CCN(c2ccccc2O)CC1	SKKanGAS inh 59
Cc1ccc(S(=O)(=O)/N=C(/NC(=S)Nc2cccc(C)c2)c2ccccc2)cc1	none
Cc1ccn2c(NC3CCCC3)c(-c3ccccn3)nc2c1	SKKanGAS inh 91
CC(C)(CNC(=O)Cc1ccc(NS(=O)(=O)c2cccc(C(F)(F)F)c2)cc1)N1CCOCC1	none
Cc1ccc(C)c(N2CCN(S(=O)(=O)c3csc(C(N)=O)c3)CC2)c1	none
CCc1ccc(CNC(=O)CCn2ccc3cc(S(=O)(=O)N4CCCC4)ccc32)cc1	none
O=C1CC2(CCN(S(=O)(=O)c3ccccc3F)CC2)Oc2ccccc21	none
CC(NC(=S)NC1CCC(C(C)(C)C)CC1)c1ccccc1 (configuration not stated)	SKKanGAS inh 81
O/N=C/c1ccc2cccc(O)c2n1	none
O=C(Nc1nnc(-c2ccc3c(c2)CCCC3)o1)c1ccccc1	SKKanGAS inh 94
CCC(C)c1ccc(NC(=O)COc2c(F)c(F)c(C(F)(F)F)c(F)c2F)cc1 (configuration not stated)	SKKanGAS inh 67
O=C(COC(=O)c1cc(S(=O)(=O)N2CCCC2)ccc1O)Nc1ccccc1Br	none (no result: SKKanGAS inh)
CCCCn1nc(C(=O)N(C)C2CCCCC2)c2ccccc2c1=O	none (no result: SKKanGAS inh)
CC(C)=CCc1c2c(c3occ(-c4ccc(O)cc4)c(=O)c3c1O)C=CC(C)(C)O2	SKKanGAS inh 111
CN(Cc1ccc(OC(F)F)cc1)C(=O)c1ccc2c(=O)n3c(nc2c1)CCC3	none
CC(C)c1c(C(=O)N/N=C/c2cccc(OCc3ccc(F)cc3)c2)nnn1-c1nonc1N	SKKanGAS inh 87
CCC(=O)N1CCc2cc(S(=O)(=O)CCC(=O)N(C)c3ccc(OC)cc3)ccc21	none
COc1cc(NS(=O)(=O)c2ccc(C)cc2)c2ncccc2c1	SKKanGAS inh 82
Cc1[nH]c2ccccc2c1/C=N/Nc1nc2ccccc2[nH]1	SKKanGAS inh 61
O=c1c2cc([N+](=O)[O-])cc([N+](=O)[O-])c2[nH]n1-c1ccccc1	none
Cn1nc(-c2ccccc2)c(C(=O)Nc2ccc(C(F)(F)F)cc2)c1Cl	none
O=S(=O)(O)c1ccc(N=Nc2ccccc2)cc1	none
Fc1cccc2sc(Nc3nnc(-c4ccco4)o3)nc12	SKKanGAS inh 72
CCCCCCc1nc2ccccc2c(=O)n1NC(=O)c1c(O)c2c(n(CC(C)C)c1=O)CCCC2	SKKanGAS inh 57
COc1cc(C(=O)NC(=S)Nc2ccc(NC(=O)c3ccco3)cc2)cc(OC)c1OC	SKKanGAS inh 66
CCN(C[C@H]1N[C@@](C)(C(=O)OC)[C@H]2C(=O)N(C)C(=O)[C@@H]12)C(=O)Nc1ccc(OC)cc1	none (no result: SKKanGAS inh)
O=[N+]([O-])c1ccc(/C=[N+](\[O-])CCO)o1	SKKanGAS inh 84
O=C(CN1C(=O)c2ccccc2S1(=O)=O)Nc1ncc(Cl)cc1Cl	none (no result: SKKanGAS inh)
O=C1C(=O)N(CCCN2CCOCC2)C(c2ccc(Cl)cc2)/C1=C(\O)c1ccc2c(c1)OCCO2 (configuration not stated)	none
O=C(CCc1ccccc1)NNC(=S)NC(=O)c1ccccc1	SKKanGAS inh 64
CCOP(=O)(OCC)c1nc(-c2cccc3ccccc23)oc1NCc1ccc(OC)cc1	SKKanGAS inh 57

Screening results (PubChem BioAssay)
